This is part of a sample that, as a whole, favours compounds with a hit. Of some 83,000 tested, about 20% had one in any assay.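 The test compound was applied at a single concentration to cells in 96-well plates for 48 hours, and percent growth was recorded.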 Values without a mark were called inactive. Activity calls are given as the source filed them. The calls were made as follows: active = growth percent below 10; inactive = the rest.
Each compound was assayed on MDA-MB-468 breast (assay: NCI-60 one-dose screen, 48 h (100 = growth as untreated, 0 = no growth, -100 = all killed)). Conditions: 10 µM unless noted.

SMILES | growth
CCCCOC(=O)c1c(C)[nH]c(/C=C2\N=C(c3ccc[nH]3)C=C2OC)c1C | -58.2% (active)
CCN(CC)S(=O)(=O)c1cccc(-c2ccc3c(NC(=O)C4CC4)n[nH]c3c2)c1 | 6.55% [6.25 µM] (active)
Cc1cc(/C=C/c2ccc3cc(N(C)C)ccc3[n+]2C)c(C)n1-c1ccccc1 | -81.9% (active)
COc1ccc(/C=C/C(=O)c2ccc(B(O)O)cc2)cc1O | 66.8%
O=C1Nc2ccccc2/C1=N/N=C/c1ccsc1 | 78.3%
COc1ccc(C2NC(=O)C(C#N)c3c2sc2c(F)cccc32)c(OC)c1 (stereo not given) | 24.3%
CNC(=O)c1c(NC(=O)c2ccc(C(C)(C)C)cc2)sc2c(CN(C)C)c(O)ccc12 | -60.5% (active)
NC(N)=Nc1ccc(Oc2cccc(Nc3ccc(Cl)cc3)c2)cn1 | -27.9% (active)
COc1ccc(OC)c([N+](=O)[O-])c1C(=O)CNC(C)=O | 98%
Cc1ncc(C(=O)Nc2ccc(CN3CCN(C)CC3)c(C(F)(F)F)c2)cc1C#Cc1ccc(N)nc1 | 10.9%
CCC(C)(O)Cc1ccc(Cl)cc1 (stereo not given) | 101%
O=C(NCc1ccco1)Nc1c(Cl)cc(Cl)cc1Cl | 87.8%
CC/C=C\C[C@H](O)C/C=C1/C(=O)C=C[C@@H]1C/C=C\CCCC(=O)OC(C)C | -17% (active)
CCCCCCCCCCCC1=NC(C)(C)CN1C(C)C | -1.36% (active)
O=c1[nH]c2ccccc2n1C1CCN(CCOc2ccccc2)CC1 | 78.9%
COc1cccc(OC)c1Oc1c(-c2nc3ccccc3s2)c(C)nn1-c1ccccc1 | 71.2%
CCOC(=O)C1=NN(c2ccccc2)C(=O)/C1=C\N1C(=O)/C(=C/c2cccc(O)c2)SC1=S | 106%
Cc1cc([N+](=O)[O-])ccc1NC(=O)c1ccc2c(c1)nc(-c1ccccc1)n2C1CCCCC1 | 100%
CCN(CC)CCn1c2ccc(O)cc2c2sc3cc(O)ccc3c(=O)c21 | 47.8%
Cn1ccnc1C(=O)/C=C/c1ccc(CC(=O)Nc2ccc(Br)cc2)cc1 | 0.947% (active)

SMILES | growth
Nc1cccc(Nc2cc(S(=O)(=O)O)c(N)c3c2C(=O)c2ccccc2C3=O)c1 | 112%
CC1SC(c2cccc(Oc3ccccc3)c2)N(CCc2cccs2)C1=O (stereo not given) | -45.5% (active)
N#Cc1c2ccccc2c2n1-c1ccccc1OC(c1ccccc1)C2=O (stereo not given) | 65.7%
COc1ccc2nc3cc(Cl)ccc3c(N)c2c1 | -88.9% (active)
Nc1cc(C(=O)N/N=C\c2ccc(OC(F)F)c(OC3CCCC3)c2)nn1CC(O)c1ccccc1 (stereo not given) | 106%
O=C(CS)OCC(COC(=O)CS)(COC(=O)CS)COC(=O)CS | 78.8%
C(=N\Nc1ncc(-c2cc3cc4c(cc3o2)OCO4)s1)/c1c[nH]c2ccccc12 | 0.523% (active)
CN1CCN(C(=O)c2ccc(NC(=O)c3cc4c(nn3)NCCN4Cc3cc(Cl)ccc3Cl)cc2)CC1 | 60.9%
COc1ccc(Nc2nc3ccc(NC(=O)NC4CCCCC4)cc3[nH]c2=O)cc1 | 96%
Clc1ccc(-c2nnc(COc3ccc(C4=NNC(c5ccco5)C4)cc3)o2)cc1 (stereo not given) | 9.43% (active)
O=C1C=CC(=O)N1c1cccc(N2C(=O)C=CC2=O)c1 | 51.5%
CC(=O)N1N=C(c2cc3ccccc3oc2=O)CC1c1cn(-c2ccccc2)nc1-c1ccc(C)cc1 (stereo not given) | 94.6%
Nc1ncc(-c2cnn(C3CCNCC3)c2)cc1-c1nc2cc(Cl)ccc2o1 | -94.3% (active)
CCOC(=O)C(Cc1cc(I)c(O)c(I)c1)NC(=O)c1ccccc1 (stereo not given) | 98.9%
N=c1ccc2nc3ccc(N)cc3sc-2c1 | -16.2% (active)
CCOC(=O)c1ccc2n1CCCc1cnc(NC(C)=O)nc1-2 | 96.1%
COc1ccc2[nH]c(O)c(/C=c3/ccc4c(c3)N=C(c3ccc(F)cc3)N=4)c2c1 | 76%
C=CC(=O)N1CCN(c2cccc(Oc3nccc(Nc4nnc(-c5ccc(Br)cc5)s4)n3)c2)CC1 | 84.4%
C[C@@H]1C=C2C(=O)O[C@@H]3CC[C@H](C1)[C@]23O | 11.4%
COc1ccc(C2CC(n3nnnc3-c3ccccc3)=NN2)cc1 (stereo not given) | 64.5%

— PubChem BioAssay (NCI)
